Measurements reported in PMC4336329 (PLoS ONE, 2015).
The whole screen tested about 310,000 compounds, of which about 14,000 (4.5%) showed an effect of 50% or more. Effects have a minus sign here. This is one part of a sample in which strong results are shown more often than they occur.

Target: human ether-à-go-go-related gene (hERG) potassium channel (human, UniProt Q12809)
Experiment: primary screen, population patch clamp on CHO cells stably expressing hERG; higher = less effect of the substance
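Further: peak tail current of the secondary pulse compared with the same well before compound.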

Chain of human ether-à-go-go-related gene (hERG) potassium channel (Q12809 whole entry, looked up): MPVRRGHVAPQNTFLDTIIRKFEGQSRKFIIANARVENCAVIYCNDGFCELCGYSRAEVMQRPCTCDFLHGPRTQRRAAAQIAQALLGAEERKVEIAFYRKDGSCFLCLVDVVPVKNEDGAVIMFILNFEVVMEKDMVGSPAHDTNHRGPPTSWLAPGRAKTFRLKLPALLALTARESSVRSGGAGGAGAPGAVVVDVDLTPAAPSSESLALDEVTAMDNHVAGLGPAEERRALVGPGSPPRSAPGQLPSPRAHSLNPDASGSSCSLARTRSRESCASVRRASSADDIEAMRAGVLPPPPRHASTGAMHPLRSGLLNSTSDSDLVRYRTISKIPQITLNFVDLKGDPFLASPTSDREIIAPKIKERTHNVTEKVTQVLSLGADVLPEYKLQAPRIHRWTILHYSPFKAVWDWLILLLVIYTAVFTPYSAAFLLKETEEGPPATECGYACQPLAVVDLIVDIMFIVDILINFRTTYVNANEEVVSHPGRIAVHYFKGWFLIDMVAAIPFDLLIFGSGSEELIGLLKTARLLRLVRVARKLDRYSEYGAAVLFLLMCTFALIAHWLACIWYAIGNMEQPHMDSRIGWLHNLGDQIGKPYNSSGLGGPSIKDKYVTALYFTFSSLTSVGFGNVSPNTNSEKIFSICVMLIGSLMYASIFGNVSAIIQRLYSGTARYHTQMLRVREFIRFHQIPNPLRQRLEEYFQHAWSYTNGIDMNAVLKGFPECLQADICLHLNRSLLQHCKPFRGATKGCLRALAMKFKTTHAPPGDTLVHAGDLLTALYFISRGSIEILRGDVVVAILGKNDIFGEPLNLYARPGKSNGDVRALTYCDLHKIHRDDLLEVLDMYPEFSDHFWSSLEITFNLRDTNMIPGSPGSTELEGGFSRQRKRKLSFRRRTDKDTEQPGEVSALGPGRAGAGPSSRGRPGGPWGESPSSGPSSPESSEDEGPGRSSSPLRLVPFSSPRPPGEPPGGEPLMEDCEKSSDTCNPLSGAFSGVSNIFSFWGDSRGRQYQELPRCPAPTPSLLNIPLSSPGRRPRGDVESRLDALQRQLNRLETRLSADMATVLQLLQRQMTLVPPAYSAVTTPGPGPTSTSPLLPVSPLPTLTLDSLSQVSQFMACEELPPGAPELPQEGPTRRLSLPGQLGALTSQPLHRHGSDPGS

Structure (SMILES) | hERG current change (%, negative = inhibition) at 10uM
CC(=O)N1CCN(CC(=O)Nc2cc([N+](=O)[O-])ccc2Cl)CC1 | 15.5%
Cc1nn(Cc2ccc(F)cc2Cl)c(C)c1[N+](=O)[O-] | -1.01%
Cc1ccccc1CS(=O)(=O)CCC(=O)NCCCN1CCOCC1 | -10.6%
COc1ccc2c(=O)c(C(=O)O)c(-c3ccc4c(c3)OCO4)n(C)c2c1 | 17.2%
CCN(CC)CCCn1c2c(c(SCC(=O)Nc3cc(C)on3)nc1=O)CCC2 | -2.43%
CC(=O)Nc1ccc(NC(=O)/C=C/c2ccc3c(c2)OCO3)cc1 | 13%
CCOC(=O)N1CCN(Cc2ccc(OCC(O)CN3CCCCC3)cc2)CC1 (stereo not shown) | 15.7%
Cc1nnc(NC(=O)CSc2ccc(-c3ccco3)nn2)s1 | 9.75%
CCOC(=O)c1c(N/N=C/c2ccncc2)n[nH]c1C | -10.9%
Cc1cccnc1NC(=O)c1ccc(Cl)c(S(=O)(=O)N2CCCCCC2)c1 | -65.5%
COc1cc(OC)cc(C(=O)NC2CCN(CCCOc3ccccc3)CC2)c1 | -70.2%
O=C(NCc1ccc2c(c1)OCO2)c1cnc2ccccn2c1=O | -6.29%
COc1ccc(N(C(=O)c2snc(C(N)=O)c2N)C(C(=O)NC2CCCC2)c2ccc(OC)c(OC)c2)cc1 (stereo not shown) | 10.9%
COc1ccc(CCC(=O)Nc2cc(Cl)ccc2N2CCN(C)CC2)cc1 | -50.1%
CCOC(=O)c1c(CN2CCCCC2)oc2ccc(OC)cc12 | -61.6%
C=CCOc1ccccc1CNCCNC(=O)c1nonc1N.Cl | -22.8%
CC(NC(=O)[C@H](C)NC(=O)c1ccco1)c1ccc(S(N)(=O)=O)cc1 (stereo partly shown) | 18.9%
Cc1c(NC(=S)NC(NC(=O)C(C)C)C(Cl)(Cl)Cl)c(=O)n(-c2ccccc2)n1C (stereo not shown) | -1.45%
C=CCn1c(SCC(=O)NCc2ccco2)nnc1-c1ccc2ccccc2n1 | -28.2%
N#Cc1ccc(CSc2nnc(-c3ccccn3)n2-c2ccc(Cl)cc2)cc1 | -51.8%
CC(=O)Nc1ccc(NC(=O)c2cc([N+](=O)[O-])cc([N+](=O)[O-])c2)cc1 | 22.5%
COc1ccc(CCNC(=O)NC2CCCCC2)cc1OC | 8.03%

Structure (SMILES) | hERG current change (%, negative = inhibition) at 10uM
N#Cc1ccc(CSc2nnc(-c3ccccn3)n2-c2ccccc2)cc1 | -42.1%
Cc1oc(-c2ccccc2)nc1CN1C(=O)C(C)N=C(c2ccccc2F)c2cc(Cl)ccc21 (stereo not shown) | -5.78%
Cc1ccccc1C(N)c1ccncc1.Cl (stereo not shown) | 2.52%
Cl.c1ccc(CNc2c3c(nc4ccccc24)CCC3)cc1 | -75.3%
CCCN1C2CCCC1CC(NC(=O)c1cccc(Cl)c1)C2 (stereo not shown) | -38.9%
O=C(CN1C(=O)NC2(CCCCC2)C1=O)N1CCN(S(=O)(=O)c2ccc(Cl)s2)CC1 | 4.79%
COc1cccc(/C=C(/C#N)c2ccc(F)cc2)c1OCc1cccc(C(=O)O)c1 | 11.4%
CN1CCN(c2nc3c(c(=O)[nH]c(=O)n3C)n2Cc2ccccc2)CC1 | -25.4%
COc1c(O)ccc2c1-c1c3c(cc4c1C(C2)N(C)CC4)OCO3 (stereo not shown) | -28.7%
Cc1ccc(CN2C(=O)c3ccccc3Sc3ccc(C(=O)NCCCN4CCOCC4)cc32)cc1 | -2.12%
Cc1ccccc1CS(=O)(=O)CCC(=O)NCCCN1CCN(c2ccccc2F)CC1 | -59.3%
CCN(CC)CCOC(=O)C(O)(c1ccccc1)c1ccccc1.Cl | -42.1%
CCOc1ccccc1CNCCNC(=O)c1nonc1N.Cl | -13.5%
CC1CN(C(=O)CCc2ccccc2)C(C)CN1C(=O)CCc1ccccc1 (stereo not shown) | -60.4%
CN1CCN(C(=O)Nc2ccccc2)CC1.O=C(O)C(=O)O | 23.2%
O=[N+]([O-])c1cccc(C(=Nc2cccc(Cl)c2)NO)c1 | -20%
COc1cc(CNc2nnnn2C)ccc1OCc1c(F)cccc1Cl | 0.756%
O=C(Cc1cccc2ccccc12)NCC1CCCO1 (stereo not shown) | -5.85%
CSc1ccc(C(=O)NCC(c2ccco2)N(C)C)cc1[N+](=O)[O-] (stereo not shown) | 17.8%
CN1CCN(CCCNC(=O)Nc2ccc([N+](=O)[O-])cc2)CC1 | -7.46%
O=C(Cn1ncc2c(=O)oc3ccccc3c21)N1CCN(C(=O)c2ccco2)CC1 | -73.6%
